Out of some 7,900 compounds screened, about 400 (5.1%) showed an effect of 50% or more. Many of the other results were omitted from the sample, so strong results are more common in it than they were.
What follows are molecules tested against Parkinson's disease protein 7 (PARK7/DJ1) (human, UniProt Q99497) (assay: primary screen, percent inhibition; read as competition with a fluorescent probe by fluorescence polarization; higher = more effect of the substance). Conditions: 100 µM.
Chain of Parkinson's disease protein 7 (PARK7/DJ1) (Q99497 whole entry, looked up, the tested form may be a part): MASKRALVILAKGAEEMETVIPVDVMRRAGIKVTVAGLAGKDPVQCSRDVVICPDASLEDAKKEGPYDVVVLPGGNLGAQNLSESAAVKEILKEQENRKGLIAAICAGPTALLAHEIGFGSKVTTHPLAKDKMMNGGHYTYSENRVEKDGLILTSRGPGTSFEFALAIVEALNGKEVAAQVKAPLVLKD
Protocol: The screen was conducted using the conditions as described above in 1536-well plates (Corning 3724) with a reaction volume of 8 μL per well. The compound library containing 7887 covalent fragments was purchased at Enamine Ltd. and received as 100 mM DMSO stocks in 384 well LDV Echo plates (Labcyte LP-0200). Stock solutions of 0.26 μM PARK7 and 80 nM JYQ-107 were prepared. Using a Labcyte Echo550 acoustic dispenser, 8 nL of the DMSO stock solution of the library compounds was transferred from the source plates into the empty 1536-well screening plates to obtain a 100 μM final compound concentration. Next, PARK7 (6 μL, final concentration 0.2 μM) was dispensed using a Biotek MultiflowFX liquid dispenser and incubated for 2 h, followed by dispensing the probe JYQ-107 (2 μL, final concentration 20 nM). After 2 h incubation, the FP signal was recorded on a BMG Labtech PHERAstar plate reader (λex/em 480/520 nm). The relative loss of FP signal compared with reference controls was used to calculate the remaining enzyme activity.
With CC1CC1C(=O)N[C@H]1CC[C@@H](CS(=O)(=O)F)C1 (stereo in doubt) the Inhibition % was 90.9%.
